Experimental data as given in the supplement of paper PMC13380429.

Legend:
[1] = tested on: Vero E6 infected with SARS-CoV-2; assay: morphology score (similarity to uninfected cells); higher = more like uninfected cells; conditions: 24 h
[2] = tested on: Vero E6 infected with SARS-CoV-2; assay: SARS-CoV-2 infection rate relative to infected DMSO; higher = more infection, active = 60 or less; conditions: 24 h

SMILES	morphology score [1]	SARS-CoV-2 infection rate [2]
C[C@@]12CC[C@@H]3[C@@](CC[C@H]4[C@@]3(C)CCC[C@@]4(C)C(=O)O)(CC1=O)C2 [isosteviol] (10 µM)	0.144	100% (inactive)
CNS(=O)(=O)Nc1nccc(Cc2c(C)c3ccc(Oc4ncccn4)cc3oc2=O)c1F (0.833333 µM)	-0.0748	113% (inactive)
COc1ccn2ncc(-c3nc4[nH]nc(NC(=O)c5ccc(F)cc5)c4cc3F)c2c1 (10 µM)	0.00883	111% (inactive)
CCS(=O)(=O)c1ccc2oc(-c3ccc4ccccc4c3)nc2c1 [ezutromid] (10 µM)	0.174	98.5% (inactive)
CCc1nc2c(C)nc(C)cc2n1-c1ccc(CCNC(=O)NS(=O)(=O)c2ccc(C)cc2)cc1 [grapiprant] (10 µM)	0.243	93.5% (inactive)
CC(C)(O)c1ccn2c(-c3ccc(F)c(-c4ccc(F)cc4C#N)c3)cnc2c1F (10 µM)	-0.0136	108% (inactive)
COc1ncc(-c2ccc3nccc(-c4ccnnc4)c3c2)cc1NS(=O)(=O)c1ccc(F)cc1F (0.833333 µM)	-0.0933	110% (inactive)
O=C(O)Cn1c2c(c3cc(F)ccc31)CN(C(=O)c1cccc3ccccc13)CC2 [setipiprant] (10 µM)	-0.161	108% (inactive)
c1ccc(CNCc2ccc(CN3CCCNCCNCCCNCC3)cc2)nc1 (10 µM)	0.129	100% (inactive)
CCCCCNCC(N)=O [milacemide] (10 µM)	0.0276	99% (inactive)
CNC(=O)[C@@H](Cc1ccccc1)N(C)C(=O)[C@@H](Cc1ccc2ccccc2c1)N(C)C(=O)/C=C/CC(C)(C)N [tabimorelin] (10 µM)	-0.00047	112% (inactive)
CCS(=O)(=O)N(Cc1cccnc1)c1cccc(-c2ccc(C#N)cc2)c1 (10 µM)	0.372	87% (inactive)
Cn1cc(-c2ccc3nnc(Sc4ccc5ncccc5c4)n3n2)cn1 (10 µM)	0.144	87% (inactive)
O=C(OCCN1CCCCC1)c1c[nH]c2ccccc12 (10 µM)	0.0285	102% (inactive)
O=C1NC(=S)NC(=O)C1C(=O)Nc1ccccc1 [merbarone] (10 µM)	0.103	99% (inactive)
O=C(CCCN1CCC(O)(c2ccc(Cl)cc2)CC1)c1ccc(F)cc1 [haloperidol] (10 µM)	-0.0179	114% (inactive)

SMILES	morphology score [1]	SARS-CoV-2 infection rate [2]
CCC(=O)O[C@@](Cc1ccccc1)(c1ccccc1)[C@@H](C)CN(C)C [levopropoxyphene] (10 µM)	-0.0577	109% (inactive)
CC1(C)C[C@@H]1C(=O)N/C(=C\CCCCSC[C@H](N)C(=O)O)C(=O)O [Cilastatin Sodium] (10 µM)	0.215	88.5% (inactive)
C[C@H](C[C@H](N)C(=O)O)C(=O)O (10 µM)	0.0497	108% (inactive)
Cc1ncc(-c2ccnc(Nc3ccc(S(C)(=O)=O)cc3)n2)n1C(C)C (0.833333 µM)	-0.165	99.5% (inactive)
CN(C(=O)c1c(O)c2ccccc2n(C)c1=O)c1ccccc1 [roquinimex] (10 µM)	0.211	94.5% (inactive)
Nc1nc2ccc(Cl)cc2c2nc(-c3ccco3)nn12 (10 µM)	0.125	108% (inactive)
Cc1ncc(CO)c(C=O)c1O [pyridoxal] (10 µM)	-0.165	109% (inactive)
NS(=O)(=O)c1nn2cc(-c3ccccc3)nc2s1 (10 µM)	0.289	97.5% (inactive)
O=C(O)C1=CCNCC1 [isoguvacine] (10 µM)	0.0662	99.5% (inactive)
Nc1ccn([C@@H]2O[C@H](CO)[C@@H](O)[C@@H]2O)c(=O)n1 [cytarabine] (0.833333 µM)	0.0731	97% (inactive)
Cc1cccc(C(C)c2c[nH]cn2)c1C (configuration not stated) [medetomidine] (10 µM)	-0.0614	102% (inactive)
COc1ccc2cc3[n+](cc2c1OC)CCc1cc2c(cc1-3)OCO2 [berberine] (10 µM)	0.0605	98% (inactive)
Cc1cc(N2CCOCC2)ccc1Nc1nc(NC2CCCCC2)c2nc[nH]c2n1 (10 µM)	-0.0587	90.5% (inactive)
NC1CCN(c2cccc(Cl)n2)CC1 (10 µM)	-0.122	108% (inactive)
COc1ccc(Nc2nccc(NCCO)n2)cc1 [cardiogenol-C] (10 µM)	0.0849	100% (inactive)
